Laboratory results as given in ChEMBL document CHEMBL3988442, “University of Dundee, Small-Polar-MMV Screening Library” (2021).
About 900 (1.7%) of roughly 53,000 compounds showed an effect of 50% or more. This is one part of a sample in which strong results are shown more often than they occur.

These molecules were tested on Mycobacterium tuberculosis (assay: Cornell - Phenotypic assay to identify agents that inhibit growth of Mycobacterium tuberculosis). Conditions: 10 mM as filed; unlikely as a test dose.
Type: functional
Parameters: scale not given: direction of the effect not stated beside the values

Compared with `CCC1C(=O)NCCN1c1nccc(C)n1` (stereo not given), `Cc1cc(C)nc(C2CCCN2C(=O)c2cnccn2)n1` (stereo not given) is lower in “Percent Effect” value: -0.2663% for the first, -1.129% for the second.

Going from `Cc1nc(CN2CCc3nc(NC(C)C)nc(C)c3C2)cs1` to `Cc1nc(CN2CCc3nc(N4CCCC4)nc(NC(C)C)c3C2)cs1`, the “Percent Effect” value rises from 38.07% to 75.47%.

Compared with `CC(C)Nc1nc(N2CCCC2)nc2c1CN(c1ncc(F)cn1)CC2`, `CC(C)Nc1nc(N2CCCC2)nc2c1CN(C)CC2` is lower in “Percent Effect” value: 82.11% for the first, 33.38% for the second.

First: CCCN1CCc2nc(N3CCOCC3)nc(NC(C)C)c2C1
Second: CCN1CCc2nc(N3CCOCC3)nc(NC(C)C)c2C1
The “Percent Effect” value of the first is higher: 29.26% for the first, 16.58% for the second.

Going from `CCC(C)N1CCc2nc(N3CCCC3)nc(NC(C)C)c2C1` (stereo not given) to `CC(C)Nc1nc(N2CCCC2)nc2c1CN(C(C)C)CC2`, the “Percent Effect” value rises from -13.77% to 61.73%.

Going from `CC(C)Nc1nc(N2CCCC2)nc2c1CN(S(C)(=O)=O)CC2` to `O=C(NCCc1cc(N2CCOCC2)nc(N2CCCC2)n1)C1CC1`, the “Percent Effect” value rises from 12.79% to 50.32%.

Compared with `CCN(C(=O)c1nc2c(s1)CCCN2c1ccc(C)nn1)C(C)C`, `Cc1nc(C)n(CC(=O)N2CCCC(c3cc4ccccc4cn3)C2)n1` (stereo not given) is lower in “Percent Effect” value: 10.96% for the first, -16.13% for the second.

Going from `Cc1cc(F)ccc1N1CCCC(Nc2nccn3cnnc23)C1=O` (stereo not given) to `Cc1cc(-c2cc(F)ccc2C(=O)O)nc(C2CCCN(C)C2)n1` (stereo not given), the “Percent Effect” value rises from -2.577% to 0.614%.

Going from `Cc1cc(C(F)(F)F)n2nc(C3CCN(S(=O)(=O)N(C)C)CC3)cc2n1` to `Cc1cc(C(=O)N(CC(F)(F)F)C2CCOCC2)c(C)o1`, the “Percent Effect” value rises from -8.533% to 51.1%.

Compared with `Cn1ccc2c(-c3cc(N4CCCCC4)ncn3)ccnc21`, `Cn1cc(-c2cnc(N3CCCC3)nc2)cc1C(=O)O` is higher in “Percent Effect” value: -7.071% for the first, 95.84% for the second.

Going from `Clc1cc(N2CCN(C3CCOCC3)CC2)nc2[nH]ccc12` to `Cc1cc(N2CCN(C3CCOCC3)CC(C(=O)N(C)C)C2)ncn1` (stereo not given), the “Percent Effect” value rises from -30.2% to 3.983%.

First: CN(Cc1noc(-c2ccccc2)n1)C(=O)CSc1nnc(N)s1
Second: CN(Cc1noc(C(C)(C)C)n1)Cc1ccccc1N1CCCCC1
The “Percent Effect” value of the first is lower: -22.54% for the first, 2.184% for the second.

Going from `CC(C)NC(=O)Cc1cnc(-n2cccc2)s1` to `CC(C)NC(=O)C1(Cc2ccccc2-c2cncnc2)CCCNC1` (stereo not given), the “Percent Effect” value falls from 43.3% to -1.5%.

Going from `CCOCC(=O)N1CCCn2c(CN3CCOCC3)nnc2C1` to `O=S(=O)(c1cccnc1)N1CCCCC1CCN1CCOCC1` (stereo not given), the “Percent Effect” value falls from 18.04% to -15.47%.

Compared with `CN1CCN(C(=O)c2cc(-c3cnc(N4CCCC4)nc3)cn2C)CC1`, `Cn1cc(-c2cnc(N3CCOCC3)nc2)cc1C(=O)O` is higher in “Percent Effect” value: 2.355% for the first, 44.3% for the second.

Going from `COc1cccc(Cl)c1C(C(=O)O)N1CCC(Cn2cccn2)CC1` (stereo not given) to `O=C(Nc1nc(-c2ccccc2)ns1)N1CCC(F)CC1`, the “Percent Effect” value rises from -18.71% to 13.41%.

Going from `CC(C)(O)C1CCN(C(=O)Nc2nc(-c3ccccc3)ns2)CC1` to `CC(C)(O)C1CCCN(C(=O)Nc2nc(-c3ccccc3)ns2)C1` (stereo not given), the “Percent Effect” value falls from 105.1% to 24.52%.

Compared with `O=C(c1ccc(-n2cnnc2)cc1)N1CCCC(n2ccnc2)C1` (stereo not given), `COCCNC(=O)c1ccc2ccc(N3CCN(CC4CC4)CC3)n2c1` is lower in “Percent Effect” value: 15.63% for the first, -16.88% for the second.

First: Cc1cc(C)c2cc(CNCc3ccc(C)o3)c3nn(C)c(=O)n3c2c1
Second: Cc1cc(C)n(CC2CN(Cc3cccc(C#N)c3)CCO2)n1 (stereo not given)
The “Percent Effect” value of the first is lower: -2.639% for the first, 14.78% for the second.

Compared with `O=C(CCn1ccc2ccc(Cl)cc21)NCc1ccc(C(=O)O)cc1`, `Cc1ccccc1CC(=O)NCc1cnc(CC2CCN(C)CC2)cn1` is higher in “Percent Effect” value: 28.36% for the first, 48.16% for the second.

First: Cc1ccc(-c2ccccc2CC2(C(=O)NC(C)C)CCCNC2)cc1 (stereo not given)
Second: CC(C)NC(=O)C1(Cc2ccccc2-c2ccccc2)CCCNC1 (stereo not given)
The “Percent Effect” value of the first is higher: 60.07% for the first, -4.67% for the second.

First: COc1ccc(CN2CCn3cc(CN4CCN(C)CC4)nc3C2)cc1.O=C(O)C(F)(F)F.O=C(O)C(F)(F)F.O=C(O)C(F)(F)F
Second: Cc1ccc(CN2CCC3(CC2)C(=O)Nc2ccccc23)s1.O=C(O)C(F)(F)F
The “Percent Effect” value of the first is lower: 3.435% for the first, 18.05% for the second.

Compared with `CC(C)COCCC(=O)Nc1ccc2oc(=O)n(CCN(C)C)c2c1`, `Cc1cn2c(n1)CCC(NC(=O)CCOc1cccc(F)c1)C2` (stereo not given) is higher in “Percent Effect” value: -58.21% for the first, 5.433% for the second.

Going from `O=C(NCCc1cc(N2CCOCC2)nc(NC2CC2)n1)C1CCCO1` (stereo not given) to `O=C(NCCc1cc(N2CCOCC2)nc(NC2CC2)n1)C1CC1`, the “Percent Effect” value falls from 34.16% to 33.35%.

Going from `c1cc(-c2c[nH]nc2C2CCCCC2)nc(N2CCCCCC2)n1` to `NC(=O)C1CCN(c2nccc(-c3c[nH]nc3C3CCCCC3)n2)CC1`, the “Percent Effect” value falls from 77.63% to 12.19%.

Going from `OC[C@H]1CCCN1c1nccc(-c2c[nH]nc2C2CCCCC2)n1` to `Cc1n[nH]c(C)c1NC(=O)C1CCCN(C(=O)NCC(C)C)C1` (stereo not given), the “Percent Effect” value falls from 4.191% to -0.6091%.

First: COc1ccccc1C1(CNc2nnc(C)c(C)c2C#N)CCOCC1
Second: COc1ccccc1C1(CNc2nnc(C)c(C)c2C#N)CCCC1
The “Percent Effect” value of the first is lower: -5.763% for the first, 86.76% for the second.

Going from `Cc1nnc(NCC2(c3ccccc3)CCC2)c(C#N)c1C` to `O=C(O)C(F)(F)F.O=C1Nc2ccccc2C12CCN(Cc1nccs1)CC2`, the “Percent Effect” value falls from 47.49% to -8.416%.

Going from `Cn1cnnc1SCc1cc2c(cc1Cl)OCO2` to `CCCc1cnc(C)nc1N1CCC(Cn2cc(CN(C)C)nn2)CC1`, the “Percent Effect” value falls from 23.01% to 18.6%.

Compared with `O=C(c1ccc(F)cc1F)N(CC(F)(F)F)C1CCOCC1`, `CCN(C(=O)c1cc(C)oc1C)C1CC1` is lower in “Percent Effect” value: 37.88% for the first, 4.626% for the second.

First: O=C(O)C(F)(F)F.O=C1Nc2ccccc2C12CCN(Cc1cccs1)CC2
Second: O=C(CCc1ccco1)Nc1cc(C(F)(F)F)c[nH]c1=O
The “Percent Effect” value of the first is higher: 50.44% for the first, 7.769% for the second.

Compared with `CCOc1ccc(NC(C)=O)cc1S(=O)(=O)Nc1nccs1`, `CC(CCc1ccco1)NC(=O)Nc1cc(C(F)(F)F)c[nH]c1=O` (stereo not given) is higher in “Percent Effect” value: 7.151% for the first, 102.9% for the second.

For `CN(Cc1ccco1)C(=O)Nc1cc(C(F)(F)F)c[nH]c1=O`, the “Percent Effect” value was -17.34%.
